Results filed as inconclusive are left out. The source made the active and inactive calls.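 The calls were made as follows, unless noted: active = RAM network inhibition above 8.4% in each of two replicates, 3 SD over the compound average; inconclusive = above 8.4% inhibition in only one replicate; inactive = 8.4% inhibition or less in each replicate.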
What was measured:
[1] = Her2 expression decrease, cell viability multiplex – SKBR3 breast tumor cells, AlphaScreen, ATP viability, primary screen (AID 461;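 active = Her2 level under about 52% in both replicate screens, with viability over 70% of control, limit read from the data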;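 as to Her2 level: lower value means less Her2 protein in the cells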;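 as to viability: percent of carrier control wells set as 100% viability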); details: SKBR3 Her2 protein level, 18-24 h, measured here: SKBR3 viability, ATP luminescence, at 10 µM
[2] = target: Receptor tyrosine-protein kinase erbB-2 (Homo sapiens) (UniProt P04626); assay: as above; details: 18-24 h, at 10 µM, stronger effect = lower value
Receptor tyrosine-protein kinase erbB-2 (Homo sapiens), sequence (P04626 whole entry, looked up): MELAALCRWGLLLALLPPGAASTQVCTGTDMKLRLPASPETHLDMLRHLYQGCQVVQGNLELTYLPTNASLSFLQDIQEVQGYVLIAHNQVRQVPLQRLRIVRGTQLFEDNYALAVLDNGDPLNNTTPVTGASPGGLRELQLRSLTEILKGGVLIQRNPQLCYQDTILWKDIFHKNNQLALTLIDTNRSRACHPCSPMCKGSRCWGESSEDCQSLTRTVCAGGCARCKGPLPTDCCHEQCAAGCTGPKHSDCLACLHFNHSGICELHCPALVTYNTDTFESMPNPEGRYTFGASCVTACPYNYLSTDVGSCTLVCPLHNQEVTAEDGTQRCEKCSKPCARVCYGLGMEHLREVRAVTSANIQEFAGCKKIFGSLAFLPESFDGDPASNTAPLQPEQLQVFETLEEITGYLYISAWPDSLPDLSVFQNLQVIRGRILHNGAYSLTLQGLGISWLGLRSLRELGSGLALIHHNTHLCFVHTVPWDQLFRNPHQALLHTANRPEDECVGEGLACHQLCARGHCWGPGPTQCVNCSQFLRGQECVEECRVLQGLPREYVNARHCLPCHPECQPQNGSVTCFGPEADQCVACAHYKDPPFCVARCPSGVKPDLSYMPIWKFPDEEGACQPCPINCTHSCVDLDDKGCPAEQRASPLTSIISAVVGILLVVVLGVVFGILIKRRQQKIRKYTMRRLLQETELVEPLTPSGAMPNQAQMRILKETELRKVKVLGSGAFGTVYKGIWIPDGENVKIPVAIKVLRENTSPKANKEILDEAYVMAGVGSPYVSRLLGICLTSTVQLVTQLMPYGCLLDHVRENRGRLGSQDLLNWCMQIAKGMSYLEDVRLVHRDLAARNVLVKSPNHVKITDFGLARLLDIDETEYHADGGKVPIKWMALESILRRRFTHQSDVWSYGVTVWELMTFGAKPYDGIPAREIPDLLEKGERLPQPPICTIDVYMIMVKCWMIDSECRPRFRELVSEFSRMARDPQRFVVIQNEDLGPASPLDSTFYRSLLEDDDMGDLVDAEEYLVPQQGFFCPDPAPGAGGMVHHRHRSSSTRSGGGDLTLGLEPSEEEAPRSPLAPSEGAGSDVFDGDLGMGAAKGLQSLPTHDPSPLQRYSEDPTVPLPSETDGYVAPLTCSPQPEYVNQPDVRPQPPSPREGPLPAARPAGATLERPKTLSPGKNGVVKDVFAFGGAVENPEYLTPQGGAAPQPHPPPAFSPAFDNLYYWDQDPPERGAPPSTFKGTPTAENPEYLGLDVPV

[3] = reduced viability of SK-BR-3 breast cancer cells – cell-based, 24 h, human, pilot screen (AID 572;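 active = viability at or below 10% of carrier control in both of two separate runs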;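 also: compound exposure lasted between 18 and 24 h rather than exactly 24 h; 100% = carrier-treated control wells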); details: SK-BR-3 viability, CellTiter-Glo luminescence, at 10 µM, stronger effect = lower value
[4] = HUVEC growth inhibition – cell-based, human, primary screen (AID 575;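 active = viability at or below 30% in both replicate assays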;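 also: 100% = median of untreated cell wells with 0.1% DMSO on each plate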); details: HUVEC proliferation, CellTiter-Glo luminescence, 72 h; at 10 µM; stronger effect = lower value
[5] = H69AR cell proliferation blockers – human, duplicate replicates, primary screen (AID 580;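 active = viability at or under a set limit in both replicates, limit being median viability minus 3 SD, cut at about 48% in these data, passing the limit was not always enough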;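 also: 100% = mean luminescence of untreated wells and 0% = no signal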); details: H69AR lung tumor cells viability, ATP luminescence, 72 h; at 10 µM; stronger effect = lower value
[6] = MRP1 drug-resistance reversers in H69AR cells – cell-based, doxorubicin co-treatment, pilot screen (AID 601;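 active = viability loss from added drug above about 55%, and viability with drug at most 40%, in both replicates, limit read from the data, passing the limit was not always enough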); details: CellTiter-Glo, 72 h, at 10 µM; for differential viability (reversal): stronger effect = higher value
[7] = yeast transport mutant growth inhibition pilot in 384-well plates, post-Golgi transport modulator project (AID 636; in the data active = inhibition above about 31%); details: absorbance 615 nm, about 18 h, stronger effect = higher value
[8] = growth suppression of yeast trafficking mutant, preliminary HTS, modulators of trafficking downstream of Golgi apparatus project, 1536-format plate, OD 615 nm (AID 637; in the data active = inhibition above about 30%); details: yeast transport mutant growth, absorbance 615 nm, 18 h; stronger effect = higher value
[9] = S. cerevisiae growth inhibition in permissive medium (OD615), pilot counter-assay for S. cerevisiae lifespan shortening project, permissive growth control (AID 705;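 active = growth inhibition above 25% in both replicates, a cutoff set 3 SD above the mean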); details: OD615, 24 h, at 10 µM, stronger effect = higher value
[10] = S. cerevisiae growth inhibition in restrictive medium, OD615, pilot screen, restrictive growth control, yeast lifespan reduction project (AID 706;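 active = growth inhibition above a set limit, 3 SD over mean compound inhibition, in both replicates, cut at about 43% in these data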;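 also: modified DeaD lifespan yeast strain shifted to restrictive glucose medium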); details: OD615, 48 h, at 10 µM, stronger effect = higher value
[11] = doxorubicin toxicity protection in MRP-1 cells – H69AR cells, CellTiter-Glo, duplicate, MRP-1 activator project, pilot screen (AID 807;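 active = viability increase at or above a cutoff of the median across tested compounds plus 3 SD, cut at about 8.5% in these data, passing the limit was not always enough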;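 also: compound pretreatment 18-22 h then 72 h combined with doxorubicin; 0% = doxorubicin alone and 100% = vehicle without doxorubicin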); details: H69AR viability with doxorubicin, CellTiter-Glo luminescence; at 10 µM; stronger effect = higher value
[12] = viability of HCT116 without oncogenic beta-catenin – human colon tumor cells, pilot screen (AID 823;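 active = cell viability at or below a set limit in both duplicate runs, the limit being the all-compound median minus 4 SD, cut at about 23% in these data, passing the limit was not always enough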;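 also: 0% = wells killed by 20 µM Hyamine and 100% = untreated DMSO cell wells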); details: HCT116 beta-catenin knockout viability, CellTiter-Glo, 60 h; at 10 µM; stronger effect = lower value
[13] = viability of PTEN-null HCT116 cells – cell-based, HCT116 clonal line, CellTiter-Glo, pilot screen (AID 824;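 active = viability at or below 27.92% in each of two runs, the all-compound median minus 4 SD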;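 also: 0% = 20 µM Hyamine control and 100% = vehicle cell control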); details: HCT116 PTEN-deleted viability, 60 h, at 10 µM, stronger effect = lower value
[14] = RAM pathway blockade in budding yeast – dse1pr::URA3 reporter, 5-FOA selection, pilot screen (AID 869;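 active = inhibition over a set limit, the all-compound mean plus 3 SD, in both replicate runs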;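 also: 0% = DMSO wells with no growth and 100% = 10 µM 1-NA-PP1 with full growth; RAM network block rescues cells from 5-FOA so hits raise OD615 growth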); details: S. cerevisiae dse1pr::URA3 5-FOA growth, OD615, 2 d; at 10 µM; stronger effect = higher value; strain carries analog-sensitive mutant Cbk1 kinase
[15] = RAM signaling pathway blockade in yeast – S. cerevisiae, Pdr1DBD-CYC8 efflux-inhibited sensitized strain, primary screen (AID 1298);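 also: 0% = DMSO untreated cells without growth and 100% = 10 µM 1-NA-PP1 full growth; higher means more yeast growth rescued from 5-FOA killing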; details: S. cerevisiae cbk1-as DSE1-URA3 strain, 5-FOA growth OD615, 2 d; at 50 µM; stronger effect = higher value
[16] = H69AR cells + 2 uM doxorubicin, measured here: viability with 2 uM doxorubicin, stronger effect = lower value
[17] = H69AR cells, compound alone cytotoxicity

SMILES | viability [1] | Her2 level [2] | viability [3] | viability [4] | viability [5] | differential viability (reversal) ([6]; H69AR cells + 2 uM doxorubicin) | viability [6, 16] | viability [6, 17] | inhibition [7] | inhibition [8] | growth inhibition [9] | growth inhibition [10] | viability increase [11] | viability [12] | viability [13] | inhibition [14] | RAM network inhibition [15]
CCOC(=O)N1CCC(NC(=O)c2cnn3ccccc23)CC1 | 112% | 123% (inactive) | 112% (inactive) | 86% (inactive) | 87.1% (inactive) | 1.21% (inactive) | 85.9% | 87.1% | -1.2% (inactive) | 3.67% (inactive) | -12.9% (inactive) | -10.7% (inactive) | -1.34% (inactive) | 108% (inactive) | 99.9% (inactive) | 0.135% (inactive) | 2.01% (inactive)
COCCCNC(=O)c1ccc(CS(=O)(=O)c2ccc(OC)cc2)o1 | 104% | 105% (inactive) | 104% (inactive) | 95.4% (inactive) | 91.6% (inactive) | 4.5% (inactive) | 87.1% | 91.6% | -4% (inactive) | 2.62% (inactive) | -12% (inactive) | -24.6% (inactive) | -1.48% (inactive) | 98.6% (inactive) | 91% (inactive) | 0.405% (inactive) | 1.46% (inactive)
O=C(CSc1nc(-c2ccco2)cc(C(F)(F)F)n1)NCCCn1ccnc1 | 94% | 93% (inactive) | 94% (inactive) | 64.9% (inactive) | 94.7% (inactive) | -4.19% (inactive) | 98.9% | 94.7% | -2.53% (inactive) | -2.3% (inactive) | -8.51% (inactive) | -15.7% (inactive) | -0.15% (inactive) | 98.6% (inactive) | 96.3% (inactive) | 1.44% (inactive) | 9.1% (inactive)
CCN1CCN(C(=O)c2oc(=O)c3ccccc3c2-c2ccc(C)cc2)CC1 | 96% | 102% (inactive) | 96% (inactive) | 98.6% (inactive) | 96.4% (inactive) | -4.83% (inactive) | 101% | 96.4% | -3.07% (inactive) | 5.9% (inactive) | -1.38% (inactive) | -6.39% (inactive) | -3.04% (inactive) | 91.9% (inactive) | 90.5% (inactive) | 2.07% (inactive) | 1.85% (inactive)
CNC(=O)CN(c1ccc(C(C)C)cc1)S(C)(=O)=O | 94% | 108% (inactive) | 94% (inactive) | 95.6% (inactive) | 86.3% (inactive) | 0.39% (inactive) | 85.9% | 86.3% | -3.25% (inactive) | -4% (inactive) | -10.4% (inactive) | -21.6% (inactive) | 0.08% (inactive) | 95% (inactive) | 96.1% (inactive) | 1.04% (inactive) | 2.63% (inactive)
Cc1ccc(S(=O)(=O)N2CCC(C(=O)N3CCN(Cc4ccccc4)CC3)CC2)cc1 | 99% | 91% (inactive) | 99% (inactive) | 100% (inactive) | 85.3% (inactive) | -15.4% (inactive) | 101% | 85.3% | -1.73% (inactive) | -0.33% (inactive) | -8.33% (inactive) | 0.335% (inactive) | 1.01% (inactive) | 90.5% (inactive) | 92.6% (inactive) | 2.2% (inactive) | 4.44% (inactive)
CCOc1ccc(Cn2nnc(C(=O)Nc3ccc(OC)cc3OC)c2N)cc1 | 96.5% | 102% (inactive) | 96.5% (inactive) | 67.5% (inactive) | 102% (inactive) | 2.46% (inactive) | 99.8% | 102% | -1.07% (inactive) | -5.9% (inactive) | -10.3% (inactive) | -9.57% (inactive) | -4.36% (inactive) | 83.3% (inactive) | 82.8% (inactive) | 3.14% (inactive) | 4.87% (inactive)
CCOC(=O)c1ccc2ncc(C(=O)OCC)c(NCCN(C)C)c2c1 | 84% | 99.5% (inactive) | 84% (inactive) | 102% (inactive) | 91.8% (inactive) | 10.6% (inactive) | 81.2% | 91.8% | -0.8% (inactive) | 1.83% (inactive) | -4.69% (inactive) | 2.56% (inactive) | -1.02% (inactive) | 95.8% (inactive) | 94.8% (inactive) | 2.64% (inactive) | 2.56% (inactive)
Cc1nc2ccccc2c2oc(C(=O)N3CCC(N4CCCCC4)CC3)cc12 | 102% | 104% (inactive) | 102% (inactive) | 75.7% (inactive) | 87.4% (inactive) | 9.3% (inactive) | 78.1% | 87.4% | -2.82% (inactive) | 0.17% (inactive) | -9.32% (inactive) | -4.43% (inactive) | -4.92% (inactive) | 83.9% (inactive) | 79.6% (inactive) | 0.43% (inactive) | 4.3% (inactive)
CCOC(=O)Cc1nnc(NC(=O)c2ccccc2OCC)s1 | 100% | 92.5% (inactive) | 100% (inactive) | 103% (inactive) | 98% (inactive) | 9.93% (inactive) | 88.1% | 98% | 0% (inactive) | -4.26% (inactive) | -9.41% (inactive) | -14.8% (inactive) | -0.28% (inactive) | 102% (inactive) | 102% (inactive) | 1.33% (inactive) | 3.5% (inactive)
